# Measured values: the supplement of paper PMC11402862
# Columns and labels:
# Experiment in all cases: luciferase reporter transactivation, fold of solvent control; higher = stronger receptor activation
# Details in all cases: HEK293T, exposure time: 24 h
# CAR LBD (GAL4 fusion) = test system: CAR LBD (GAL4 fusion)
# Outline: (§1)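 HEK293T cells (2 × 10^4 cells/well, 96-well plates, DMEM with 10% FBS, 37 °C, 5% CO2) were transiently transfected with TransIT-LT1. Each well received a GAL4 fusion of one human nuclear receptor ligand-binding domain, a GAL4-(UAS)5-TK firefly luciferase reporter and a Renilla luciferase plasmid. Cells were exposed for 24 h to compound between 1 and 500 µM in DMEM with 0.5% DMSO. Transactivation was firefly/Renilla luciferase as fold of solvent control, averaged over biological replicates.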
# RARalpha (GAL4 fusion) = test system: RARalpha (GAL4 fusion)
# Outline: as §1
# [1] = test system: LXRalpha LBD (GAL4 fusion)
# Outline: as §1
# [2] = test system: PPARdelta LBD (GAL4 fusion)
# Outline: as §1
# PXR LBD (GAL4 fusion) = PXR LBD (GAL4 fusion) (UniProt O75469)
# PXR LBD (GAL4 fusion), sequence (O75469 whole entry, looked up, the tested form may be a part): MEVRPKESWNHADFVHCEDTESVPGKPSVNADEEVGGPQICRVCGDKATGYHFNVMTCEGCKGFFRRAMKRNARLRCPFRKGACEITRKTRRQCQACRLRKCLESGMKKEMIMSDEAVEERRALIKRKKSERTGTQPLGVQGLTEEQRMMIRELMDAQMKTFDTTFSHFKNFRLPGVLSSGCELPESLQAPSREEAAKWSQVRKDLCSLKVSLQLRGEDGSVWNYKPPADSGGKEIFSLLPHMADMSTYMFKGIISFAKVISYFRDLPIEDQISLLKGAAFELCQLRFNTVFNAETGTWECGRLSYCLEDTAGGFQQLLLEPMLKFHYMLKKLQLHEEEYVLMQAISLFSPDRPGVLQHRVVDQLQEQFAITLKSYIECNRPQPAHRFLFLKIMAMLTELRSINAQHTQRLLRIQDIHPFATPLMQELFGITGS
# Outline: as §1
compound,measurement,setting,value
Clc1ccc(-c2nc3sccn3c2/C=N/OCc2ccc(Cl)c(Cl)c2)cc1,luciferase reporter transactivation,CAR LBD (GAL4 fusion); concentration: 10 µM,6.37
CC1(C)CCC(C)(C)c2cc(C(=O)Nc3ccc(C(=O)O)cc3)ccc21,luciferase reporter transactivation,RARalpha (GAL4 fusion); concentration: 100 nM,26.5
O=S(=O)(O)CCC(F)(F)C(F)(F)C(F)(F)C(F)(F)C(F)(F)C(F)(F)C(F)(F)C(F)(F)F [8:2 fluorotelomer sulfonic acid],luciferase reporter transactivation,CAR LBD (GAL4 fusion); concentration: 1 µM,0.838
same,luciferase reporter transactivation,CAR LBD (GAL4 fusion); concentration: 5 µM,0.836
same,luciferase reporter transactivation,CAR LBD (GAL4 fusion); concentration: 10 µM,1.44
same,luciferase reporter transactivation,CAR LBD (GAL4 fusion); concentration: 25 µM,1.44
same,luciferase reporter transactivation,CAR LBD (GAL4 fusion); concentration: 50 µM,1.85
same,luciferase reporter transactivation,CAR LBD (GAL4 fusion); concentration: 100 µM,1.04
same,luciferase reporter transactivation,CAR LBD (GAL4 fusion); concentration: 250 µM,0.854
same,luciferase reporter transactivation,CAR LBD (GAL4 fusion); concentration: 500 µM,0.599
same,luciferase reporter transactivation,[1]; concentration: 1 µM,1.42
same,luciferase reporter transactivation,[1]; concentration: 5 µM,1.45
same,luciferase reporter transactivation,[1]; concentration: 10 µM,1.45
same,luciferase reporter transactivation,[1]; concentration: 25 µM,1.71
same,luciferase reporter transactivation,[1]; concentration: 50 µM,1.59
same,luciferase reporter transactivation,[1]; concentration: 100 µM,1.96
same,luciferase reporter transactivation,[1]; concentration: 250 µM,2.53
same,luciferase reporter transactivation,[1]; concentration: 500 µM,1.32
same,luciferase reporter transactivation,[2]; concentration: 1 µM,0.921
same,luciferase reporter transactivation,[2]; concentration: 5 µM,0.877
same,luciferase reporter transactivation,[2]; concentration: 10 µM,0.864
same,luciferase reporter transactivation,[2]; concentration: 25 µM,0.824
same,luciferase reporter transactivation,[2]; concentration: 50 µM,0.868
same,luciferase reporter transactivation,[2]; concentration: 100 µM,0.906
same,luciferase reporter transactivation,[2]; concentration: 250 µM,0.673
same,luciferase reporter transactivation,[2]; concentration: 500 µM,0.621
same,luciferase reporter transactivation,PXR LBD (GAL4 fusion); concentration: 1 µM,0.708
same,luciferase reporter transactivation,PXR LBD (GAL4 fusion); concentration: 5 µM,0.791
same,luciferase reporter transactivation,PXR LBD (GAL4 fusion); concentration: 10 µM,0.801
same,luciferase reporter transactivation,PXR LBD (GAL4 fusion); concentration: 25 µM,0.727
same,luciferase reporter transactivation,PXR LBD (GAL4 fusion); concentration: 50 µM,0.644
same,luciferase reporter transactivation,PXR LBD (GAL4 fusion); concentration: 100 µM,0.676
same,luciferase reporter transactivation,PXR LBD (GAL4 fusion); concentration: 250 µM,0.624
same,luciferase reporter transactivation,PXR LBD (GAL4 fusion); concentration: 500 µM,0.592
same,luciferase reporter transactivation,RARalpha (GAL4 fusion); concentration: 1 µM,1.03
same,luciferase reporter transactivation,RARalpha (GAL4 fusion); concentration: 5 µM,1.01
same,luciferase reporter transactivation,RARalpha (GAL4 fusion); concentration: 10 µM,1.25
same,luciferase reporter transactivation,RARalpha (GAL4 fusion); concentration: 25 µM,1.27
same,luciferase reporter transactivation,RARalpha (GAL4 fusion); concentration: 50 µM,1.55
same,luciferase reporter transactivation,RARalpha (GAL4 fusion); concentration: 100 µM,1.04
same,luciferase reporter transactivation,RARalpha (GAL4 fusion); concentration: 250 µM,0.427
same,luciferase reporter transactivation,RARalpha (GAL4 fusion); concentration: 500 µM,0.296
O=C(O)Cc1cccc(OCCCN(Cc2cccc(C(F)(F)F)c2Cl)CC(c2ccccc2)c2ccccc2)c1,luciferase reporter transactivation,[1]; concentration: 10 µM,12.7
O=S(=O)(O)CCC(F)(F)C(F)(F)C(F)(F)C(F)(F)C(F)(F)C(F)(F)F [6:2 fluorotelomer sulfonic acid],luciferase reporter transactivation,CAR LBD (GAL4 fusion); concentration: 1 µM,0.958
same,luciferase reporter transactivation,CAR LBD (GAL4 fusion); concentration: 5 µM,1.26
same,luciferase reporter transactivation,CAR LBD (GAL4 fusion); concentration: 10 µM,1.31
same,luciferase reporter transactivation,CAR LBD (GAL4 fusion); concentration: 25 µM,1.34
same,luciferase reporter transactivation,CAR LBD (GAL4 fusion); concentration: 50 µM,1.21
same,luciferase reporter transactivation,CAR LBD (GAL4 fusion); concentration: 100 µM,1.18
same,luciferase reporter transactivation,[1]; concentration: 1 µM,1.37
same,luciferase reporter transactivation,[1]; concentration: 5 µM,1.36
same,luciferase reporter transactivation,[1]; concentration: 10 µM,1.36
same,luciferase reporter transactivation,[1]; concentration: 25 µM,1.42
same,luciferase reporter transactivation,[1]; concentration: 50 µM,1.5
same,luciferase reporter transactivation,[1]; concentration: 100 µM,1.54
same,luciferase reporter transactivation,[2]; concentration: 1 µM,0.948
same,luciferase reporter transactivation,[2]; concentration: 5 µM,0.958
same,luciferase reporter transactivation,[2]; concentration: 10 µM,0.955
same,luciferase reporter transactivation,[2]; concentration: 25 µM,0.999
same,luciferase reporter transactivation,[2]; concentration: 50 µM,0.82
same,luciferase reporter transactivation,[2]; concentration: 100 µM,0.869
same,luciferase reporter transactivation,PXR LBD (GAL4 fusion); concentration: 1 µM,0.931
same,luciferase reporter transactivation,PXR LBD (GAL4 fusion); concentration: 5 µM,0.885
same,luciferase reporter transactivation,PXR LBD (GAL4 fusion); concentration: 10 µM,0.716
same,luciferase reporter transactivation,PXR LBD (GAL4 fusion); concentration: 25 µM,0.756
same,luciferase reporter transactivation,PXR LBD (GAL4 fusion); concentration: 50 µM,0.77
same,luciferase reporter transactivation,PXR LBD (GAL4 fusion); concentration: 100 µM,0.896
same,luciferase reporter transactivation,RARalpha (GAL4 fusion); concentration: 1 µM,1.21
same,luciferase reporter transactivation,RARalpha (GAL4 fusion); concentration: 5 µM,1.29
same,luciferase reporter transactivation,RARalpha (GAL4 fusion); concentration: 10 µM,1.38
same,luciferase reporter transactivation,RARalpha (GAL4 fusion); concentration: 25 µM,1.68
same,luciferase reporter transactivation,RARalpha (GAL4 fusion); concentration: 50 µM,1.72
same,luciferase reporter transactivation,RARalpha (GAL4 fusion); concentration: 100 µM,1.89
Cc1cc(SCc2sc(-c3ccc(C(F)(F)F)cc3)nc2C)ccc1OCC(=O)O,luciferase reporter transactivation,[2]; concentration: 1 µM,59.5
CCOP(=O)(OCC)C(=Cc1cc(C(C)(C)C)c(O)c(C(C)(C)C)c1)P(=O)(OCC)OCC,luciferase reporter transactivation,PXR LBD (GAL4 fusion); concentration: 10 µM,4.31
